The list is not random: actives were taken first. Their share in the collection is about 4%.
HIF-2a block: inhibitors of HIF-2a; AID 624352; 786-0 RCC cells HIF-2a reporter, luciferase luminescence, overnight; 0.72% of 360,000 active; inhibition, % at 18.8 µM;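 active means inhibition of the luminescence signal of 40% or more relative to plate controls, in a single-dose primary screen at 18.75 µM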
KKLEB cytotox: counter-screen for CF NF-kB inhibitors: cytotoxicity; AID 602141; KKLEB CF airway cells viability, ATPlite luminescence, overnight; active compounds read low; cells stimulated with P. aeruginosa culture filtrate; activity change (cytotoxicity), % at 5 µM; 0.36% of 360,000 active;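 active means corrected activity change at or below -50% at 5 µM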
CF NFkB inh: cystic fibrosis NF-kB activation inhibition; inhibition, % at 5 µM; 0.86% of 360,000 active; KKLEB NF-kB-GFP reporter, PAF-induced, GFP fluorescence overnight; AID 588850;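 active means at least 50% inhibition at 5 µM, scaled per plate between neutral and stimulator controls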;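 further: PAF is a Pseudomonas aeruginosa culture filtrate used as stimulus; plate controls were PAF-stimulated DMSO wells for no effect and unstimulated DMSO wells for full effect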
Peg3 prom inh: Peg3 promoter activity inhibition. AID 588405. HeLa PEG-Prom luciferase reporter, luminescence, overnight. 1.7% of 360,000 active. inhibition, % at 20 µM;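 active means inhibition of at least 50% at 20 µM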
TWEAK Fn14 block: TWEAK-Fn14 signaling inhibition; TWEAK-stimulated Fn14 reporter cells, luciferase luminescence, 8 h; inhibition, % at 10 µM; 2% of 360,000 active; AID 1159606; in the data active means inhibition above about 50%
TROY signal inh: TROY signaling inhibition; Q293 LMP1-TROYcd NF-kB luciferase reporter, 4 h; AID 1347056; 0.98% of 360,000 active; inhibition, % at 10 µM;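 active means compounds whose plate-normalised and pattern-corrected inhibition of the luciferase reporter signal at the single screening dose is 50% or more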
Starred values were filed as active, the others as inactive.

SMILES	HIF-2a block	KKLEB cytotox	CF NFkB inh	Peg3 prom inh	TWEAK Fn14 block	TROY signal inh
Cc1ccn2c(c1)nc(=S)n2C(=O)c1ccccc1	48*	-51*	-10	-10	98*	74*
COC(=O)c1nc(NNC(=O)c2ccccc2)sc1-c1ccccc1	-5	6	-22	-13	82*	-6
Cc1ccc2nc(NC(=O)C3CCN(S(=O)(=O)c4cccs4)CC3)sc2c1	3	10	-2	14	80*	40
CN1Cc2c(N3CCOCC3)nc3sc(C(=O)c4ccccc4)c(N)c3c2CC1(C)C	-1	-8	-8	34	-14	7
Clc1ccc(-c2nnc(-c3ccccc3)o2)c(Cl)c1	-71	-32	-13	-40	63*	19
CC(=O)c1c(C)[nH]c(C(=O)COc2ccc3ccc(=O)oc3c2)c1C	-1	-2	-28	68*	0	5
O=C(/C=C/c1ccco1)NC(=S)Nc1nc(-c2ccc3ccccc3c2)cs1	-71	-64*	47	-26	-1	-47
CCn1c(=N)n(CC(=O)c2cccc([N+](=O)[O-])c2)c2ccccc21	-276	-10	-32	-236	-43	-39
CN(C)c1ccc(N=Nc2nccs2)cc1	-8	-32	-30	-60	79*	38
O=C(NCCCN1CCCC1=O)C1CCN(S(=O)(=O)c2cc(C(F)(F)F)ccc2Cl)CC1	0	10	-7	-8	-3	-17
CON(C)C(=O)CC1(CN(Cc2ccccc2)C(=O)OC(C)(C)C)CCCCC1	7	-5	10	10	-12	1
Cc1ccccc1Cn1c(=N)n(CC(=O)c2ccc([N+](=O)[O-])cc2)c2ccccc21	20	-64*	38	71*	10	9
Cc1nc(-c2coc3cc(OCC(=O)O)ccc3c2=O)cs1	16	7	7	14	16	-20
Fc1ccc(CNCc2ccco2)cc1	7	15	-9	6	0	5
CCOC(=O)/C=C(\C)N1N=C(c2ccccc2)CC1c1ccccc1 (centres undefined)	-265	18	5	-238	-36	-36
CC(NC(=S)Nc1ccc(OC(F)F)c(Cl)c1)C(C)(C)C (centres undefined)	-15	-33	17	25	-5	30
COc1ccc(-c2coc3c(C(=O)Nc4cccnc4)cccc23)c(C)c1	-67	-16	19	-39	66*	22
C=CCOc1cccc(C(=O)N2CCCC(CCC(=O)NCc3ccccc3F)C2)c1 (centres undefined)	-37	9	-8	-30	-30	-12
Cn1cc(S(=O)(=O)Nc2ccc3c(c2)OCCO3)cn1	26	7	7	-15	70*	62*
COc1cc(/C=C2\SC(=S)N(CC(=O)Nc3ccccn3)C2=O)cc(OC)c1OC	21	-9	-18	4	26	-7
O=C(/C=C\c1ccco1)Nc1nc(-c2ccc3ccccc3c2)cs1	-86	0	-27	-10	83*	48
O=C(Nc1cccc(Cl)c1N1CCCCC1)c1ccc2c(c1)OCCO2	-3	-5	-2	-14	-15	2
CCCCN1C(=O)C(CC(=O)NCC)SC1=Nc1ccccc1 (centres undefined)	-6	2	-8	7	10	3
O=Cc1cccc(OC(=O)/C=C/c2ccco2)c1	-52	8	0	-249	-27	-21
O=C(COC(=O)c1ccccc1NCCO)NCC1CCCCC1	-96	-12	11	-37	50*	24
SMILES	HIF-2a block	KKLEB cytotox	CF NFkB inh	Peg3 prom inh	TWEAK Fn14 block	TROY signal inh
Cn1cnc([N+](=O)[O-])c1Oc1cccc2ccccc12	1	2	32	0	50*	26
Cc1nc2ncnn2c(C)c1CCC(=O)NCCC1=CCCCC1	8	2	-12	-3	-12	-16
COC(=O)c1cccc(NC(=O)/C=C/c2ccc3c(c2)OCO3)c1	50*	-5	-14	-140	38	18
Cc1ccc(/C(N)=N/OC(=O)c2ccc(C)cc2Cl)cc1	-65	-64*	-7	-84	85*	75*
CCOC(=O)N(C)C[C@@H]1OCc2ccccc2-c2c(n(C)c3ccccc23)C(=O)N([C@H](C)CO)C[C@H]1C	-12	-3	0	-5	14	3
COc1cccc(CNc2nc3cc(-c4ccsc4)sc3c(=O)n2C)c1OC	-46	-15	-2	30	82*	40
Cc1nn(Cc2ccccc2)c(N)c1C#N	9	-6	-2	0	-1	16
O=C(CCCN1C(=O)/C(=C/c2ccccc2Cl)SC1=S)NNC(=O)c1ccncc1	82*	22	-9	21	79*	68*
Cc1c(Cl)cccc1NC(=S)N=Nc1c(O)n(CN2CCOCC2)c2ccccc12	25	3	0	20	105*	33
S=C(Nc1ccc(Cl)c(Cl)c1)NC1CCCCC1	-227	-20	29	-42	63*	19
Cc1ccc(OCC(=O)c2cc(C)n(CC(F)(F)F)c2C)c([N+](=O)[O-])n1	-37	6	4	-13	23	18
O=C(NCCN1CCOCC1)c1ccc2c(c1)N(Cc1cccc(F)c1)C(=O)c1ccccc1S2	26	-3	19	18	19	5
CN(C(=O)Cn1c(=O)oc2cc(S(=O)(=O)N3CCCC3)ccc21)C1CCCCC1	11	9	9	5	-11	7
Fc1cccc(F)c1/C=N/Nc1ccccn1	-197	0	-35	-228	-8	-76
COC(=O)c1ccc(Cn2c(C)c(C(=O)NCc3cccc(C(F)(F)F)c3)sc2=O)o1	14	9	10	6	-8	8
COc1cc(OC)cc(C(=O)NCc2n[nH]c(=S)n2-c2ccccc2OC)c1	-5	-1	7	2	-10	-2
COc1ccc2nc(NC(=O)c3ccoc3C)sc2c1	-161	-10	-1	-138	59*	-6
Cc1ccc(NC(=O)c2ccc(NCCc3ccccc3)c([N+](=O)[O-])c2)cc1F	6	-50*	46	19	-30	-38
Cc1nn(-c2ccc(C(=O)O)cc2)c2c1C(=O)CC(C)(C)C2	16	4	-13	15	-18	10
CC1(C)Cc2ccccc2C2=NNC(=O)C2=N1	34	0	75*	50	16	-13
CN(CCCC(=O)N1CCCC(C(N)=O)C1)S(=O)(=O)c1ccc(F)cc1 (centres undefined)	9	-1	-12	-2	68*	-7
COc1ccc(N2CC(C(=O)N/N=C/c3c[nH]c4ccccc34)CC2=O)cc1 (centres undefined)	14	0	6	28	1	22
